Among all 39,000 compounds or so, about 1,500 (3.8%) were called active. This excerpt belongs to a sample that is enriched for actives.

In this assay the test system is HSkMC (human skeletal muscle cells). The experiment in a line: cytotoxicity call (relative viability < 0.9). The conditions noted are these: 10 µM.
As for `CC1(C)CC(=O)c2c(C(F)(F)F)nn(-c3ccc(C(N)=O)c(O[C@H]4CC[C@H](N)CC4)c3)c2C1`, the cytotoxicity call was “inactive”.

`C[C@H]1CN([C@@H](C)CO)C(=O)c2cc(NS(=O)(=O)c3ccc(F)cc3)ccc2O[C@@H]1CN(C)Cc1ccc(Oc2ccccc2)cc1`: the cytotoxicity call is “inactive”.

For the molecule `Cc1noc(C)c1S(=O)(=O)Nc1cccc2c1O[C@H](CN(C)CC1CC1)[C@H](C)CN([C@H](C)CO)C2=O`, the cytotoxicity call was “inactive”.

Regarding `C[C@H]1CN([C@@H](C)CO)C(=O)c2cc(NC(=O)Nc3ccc(C(F)(F)F)cc3)ccc2O[C@H]1CN(C)Cc1ccc2c(c1)OCO2`, the cytotoxicity call was “inactive”.

As for `Cc1ccc(S(=O)(=O)Nc2ccc3c(c2)C(=O)N([C@H](C)CO)C[C@H](C)[C@H](CN(C)Cc2ccc(C(F)(F)F)cc2)O3)cc1`, the cytotoxicity call was “inactive”.

On to `C[C@@H]1CCCCO[C@@H](CN(C)C(=O)NC2CCCCC2)[C@H](C)CN([C@@H](C)CO)C(=O)c2cc(NC(=O)Cc3ccccc3)ccc2O1`, for which the cytotoxicity call is “inactive”.

As to `CC(C)(C)[S@@](=O)N1Cc2cc(C(=O)NCc3ccccc3F)nc(-c3cccc(-c4cccnc4)c3)c2[C@H]1CCO`, the cytotoxicity call is “inactive”.

For the molecule `CO[C@H]1O[C@H](CO)[C@@H](OC(=O)Nc2ccccc2-c2ccccc2)[C@H](OC(=O)Nc2ccccc2-c2ccccc2)[C@@H]1OC(=O)Nc1ccccc1-c1ccccc1`, the cytotoxicity call is “inactive”.

In the case of `C[C@@H]1CN([C@H](C)CO)C(=O)c2cccc(NC(=O)Nc3ccc(C(F)(F)F)cc3)c2O[C@H]1CN(C)C(=O)NC1CCCCC1`, the cytotoxicity call was “inactive”.

For `C[C@@H]1CCCCO[C@@H](CN(C)C(=O)NC2CCCCC2)[C@H](C)CN([C@@H](C)CO)C(=O)c2cc(NC(=O)CCC(F)(F)F)ccc2O1`, the cytotoxicity call is “inactive”.

With `C[C@@H]1CN([C@H](C)CO)C(=O)c2cccc(NC(=O)C3CC3)c2O[C@H]1CN(C)S(=O)(=O)c1ccc(Cl)cc1`, the cytotoxicity call is “inactive”.

`O=C(NO)c1cccc(C(=O)N/N=C/[C@@H](O)[C@@H](O)[C@H](O)[C@H](O)CO)c1`: the cytotoxicity call is “inactive”.

In the case of `C[C@@H]1CN([C@@H](C)CO)C(=O)Cc2cc(NS(=O)(=O)c3ccccc3)ccc2O[C@@H]1CN(C)CC1CC1`, the cytotoxicity call was “inactive”.

On to `C[C@H]1CN([C@@H](C)CO)C(=O)c2cccc(NC(=O)Nc3ccc(C(F)(F)F)cc3)c2O[C@H]1CN(C)CC1CCCCC1`, for which the cytotoxicity call is “inactive”.

For the molecule `CC1=C(C)C(=O)C(CCCCCCCCCC[P+](c2ccccc2)(c2ccccc2)c2ccccc2)=CC1=O`, the cytotoxicity call is “active”.

With `C[C@@H]1CN([C@@H](C)CO)C(=O)c2cc(NC(=O)Nc3ccc(C(F)(F)F)cc3)ccc2O[C@@H]1CN(C)Cc1ccccc1`, the cytotoxicity call is “active”.

Consider `COc1ccccc1C(=O)Nc1ccc2c(c1)C(=O)N(C)[C@@H]1CC[C@H](CC(=O)NCc3ccc(Cl)c(Cl)c3)O[C@H]1CO2`, for which the cytotoxicity call is “inactive”.

`C[C@H]1CCCCO[C@@H](CN(C)C(=O)Nc2ccc(C(F)(F)F)cc2)[C@@H](C)CN([C@@H](C)CO)C(=O)c2cc(NS(=O)(=O)c3ccc(Cl)cc3)ccc2O1`: the cytotoxicity call was “inactive”.

Regarding `C[C@@H](O)[C@@H](O)[C@@H](O)C/C=N/NC(=O)c1ccc(C(=O)NO)cc1`, the cytotoxicity call was “inactive”.

In the case of `C[C@@H]1CN([C@@H](C)CO)C(=O)c2cc(NC(=O)Cc3cn(C)c4ccccc34)ccc2O[C@@H]1CN(C)S(C)(=O)=O`, the cytotoxicity call is “inactive”.

In the case of `Cc1noc(C)c1NC(=O)Nc1ccc2c(c1)C(=O)N([C@H](C)CO)C[C@@H](C)[C@@H](CN(C)S(=O)(=O)c1c(C)noc1C)O2`, the cytotoxicity call is “inactive”.

With `NC(=O)NCC#Cc1ccc2c(c1)[C@]1(C(=O)N2)[C@H](C(=O)O)[C@H]2C(=O)O[C@H](c3ccccc3)[C@H](c3ccccc3)N2[C@@H]1c1ccc(OCCO)cc1`, the cytotoxicity call was “inactive”.

As for `COc1ccc(CN(C)C[C@@H]2OCCCC[C@H](C)Oc3ccc(NC(=O)Nc4cccc5ccccc45)cc3C(=O)N([C@H](C)CO)C[C@@H]2C)cc1`, the cytotoxicity call is “inactive”.

As to `CC(C)NC(=O)Nc1ccc2c(c1)C(=O)N([C@@H](C)CO)C[C@@H](C)[C@H](CN(C)Cc1ccc(Cl)c(Cl)c1)OCCCC[C@@H](C)O2`, the cytotoxicity call is “inactive”.

As to `COc1ccc2c3c([nH]c2c1)[C@@H](CO)N(C[C@]13CN(CC2CCCCC2)C1)C(=O)Nc1cccc(c1)F`, the cytotoxicity call is “active”.

Regarding `C[C@H](CO)N1C[C@H](C)[C@@H](CN(C)CC2CC2)Oc2ccc(NS(=O)(=O)c3ccccc3)cc2C1=O`, the cytotoxicity call was “inactive”.

Take `Cc1ccc(S(=O)(=O)Nc2ccc3c(c2)C(=O)N([C@H](C)CO)C[C@H](C)[C@@H](CN(C)C(=O)CCC(F)(F)F)OCCCC[C@H](C)O3)cc1`: the cytotoxicity call is “inactive”.

Turning to `Cc1ccc(S(=O)(=O)N(C)C[C@@H]2Oc3ccc(NC(=O)Nc4ccc(C(F)(F)F)cc4)cc3C(=O)N([C@H](C)CO)C[C@@H]2C)cc1`, the cytotoxicity call was “inactive”.

As to `COc1ccc(NC(=O)Nc2ccc3c(c2)C(=O)N([C@@H](C)CO)C[C@H](C)[C@@H](CN(C)C(=O)c2ccccc2)OCCCC[C@H](C)O3)cc1`, the cytotoxicity call was “inactive”.

With `C#CC1(O)CCC2C3CCC4=CC(=O)CCC4C3CCC21C` (stereo not drawn), the cytotoxicity call is “inactive”.

As for `C[C@@H]1CN([C@@H](C)CO)C(=O)Cc2cc(NS(=O)(=O)c3ccc(Cl)cc3)ccc2O[C@H]1CN(C)Cc1ccc(-c2ccccc2)cc1`, the cytotoxicity call is “active”.

With `C[C@@H]1CN([C@@H](C)CO)C(=O)CCCn2nncc2CO[C@H]1CN(C)C(=O)Nc1cccc(Oc2ccccn2)c1`, the cytotoxicity call was “inactive”.

With `C[C@H](CO)N1C[C@H](C)[C@@H](CN(C)Cc2ccc(-c3ccccc3)cc2)Oc2ccc(NC(=O)Nc3ccccc3)cc2CC1=O`, the cytotoxicity call was “inactive”.

With `Cc1noc(C)c1NC(=O)N(C)C[C@@H]1Oc2ccc(NC(=O)Cn3cnnn3)cc2CC(=O)N([C@@H](C)CO)C[C@@H]1C`, the cytotoxicity call is “inactive”.

On to `CC(C)=C[C@H]1[C@@H](c2nc3cc(Br)ccc3o2)C1(C)C`, for which the cytotoxicity call was “inactive”.

Turning to `CN(C)CCCNC(=O)C[C@H]1CC[C@H]2[C@@H](COC[C@H](O)CN2C(=O)Nc2cc(Cl)cc(Cl)c2)O1`, the cytotoxicity call is “inactive”.

For the molecule `CC(=O)Oc1ccccc1C(=O)Nc1ncc([N+](=O)[O-])s1`, the cytotoxicity call is “active”.

Turning to `C[C@H](CO)N1C[C@H](C)[C@@H](CN(C)Cc2ccc3c(c2)OCO3)OCCCC[C@H](C)Oc2ccc(NC(=O)Nc3cccc4ccccc34)cc2C1=O`, the cytotoxicity call is “active”.

As for `C[C@H]1CN([C@@H](C)CO)C(=O)c2ccccc2-c2ccccc2CO[C@@H]1CN(C)Cc1ccccc1C(F)(F)F`, the cytotoxicity call is “active”.

Turning to `C[C@@H]1CN([C@@H](C)CO)C(=O)c2cc(NC(=O)CCCCCC(=O)Nc3ccccc3N)ccc2O[C@H]1CN(C)C(=O)Nc1ccc(F)cc1`, the cytotoxicity call was “inactive”.

With `CNC(=O)N1CCC(C(N)=O)CC1`, the cytotoxicity call was “inactive”.

For the molecule `O=C(O)c1ccccc1-c1c2cc(I)c(=O)c(I)c-2oc2c(I)c(O)c(I)cc12`, the cytotoxicity call was “active”.

On to `C[C@@H]1CN([C@@H](C)CO)C(=O)Cc2cc(NS(=O)(=O)c3ccccc3)ccc2O[C@H]1CN(C)Cc1ccc(Oc2ccccc2)cc1`, for which the cytotoxicity call was “inactive”.

Consider `COc1ccc(NC(=O)N(C)C[C@H]2Oc3ccc(NC(=O)Nc4ccc(C(F)(F)F)cc4)cc3C(=O)N([C@@H](C)CO)C[C@@H]2C)cc1`, for which the cytotoxicity call is “inactive”.

For `O=C(C[C@H]1CC[C@H]2[C@@H](COC[C@@H](O)CN2S(=O)(=O)c2ccc(Cl)cc2)O1)NCC1CCCCC1`, the cytotoxicity call is “inactive”.

`COc1ccc(S(=O)(=O)N(C)C[C@H]2Oc3c(NC(=O)c4ccncc4)cccc3C(=O)N([C@@H](C)CO)C[C@H]2C)cc1`: the cytotoxicity call is “inactive”.

With `Cc1ccc(S(=O)(=O)Nc2ccc3c(c2)C(=O)N([C@H](C)CO)C[C@H](C)[C@@H](CN(C)C(=O)Cc2ccccc2)OCCCC[C@@H](C)O3)cc1`, the cytotoxicity call was “inactive”.

For `O=C(C[C@H]1CC[C@H]2[C@@H](COC[C@H](O)CN2C(=O)c2cccnc2)O1)NCc1ccc(-c2ccccc2)cc1`, the cytotoxicity call was “inactive”.

As to `OC[C@H]1O[C@@H](Nc2ccccn2)[C@@H](O)[C@@H](O)[C@@H]1O`, the cytotoxicity call was “inactive”.

For `Cc1cccc(S(=O)(=O)N2C[C@H](O)COC[C@H]3O[C@@H](CC(=O)NCCCN4CCOCC4)CC[C@@H]32)c1`, the cytotoxicity call is “inactive”.

Consider `CN(C)[C@@H](CN)c1cccn1C`, for which the cytotoxicity call is “inactive”.

Take `CCC[C@@H](O)C#Cc1cnc2c(c1)C(=O)N([C@H](C)CO)C[C@H](C)[C@H](CN(C)C(=O)Nc1ccc(F)cc1)O2`: the cytotoxicity call was “inactive”.

On to `C[C@@H]1CN([C@H](C)CO)C(=O)c2cccc(NC(=O)c3ccc(-c4nccs4)cc3)c2O[C@@H]1CN(C)Cc1ccc(Cl)c(Cl)c1`, for which the cytotoxicity call is “inactive”.

In the case of `Cc1ccc([C@@H]2CC(=O)N[C@@H]2C(N)=O)cc1`, the cytotoxicity call was “inactive”.

Turning to `C[C@H]1CN([C@@H](C)CO)C(=O)Cc2cc(NC(=O)Nc3ccc(F)cc3)ccc2O[C@H]1CN(C)CC1CCCCC1`, the cytotoxicity call was “active”.

As for `CC(C)(C)c1cccc(N)c1`, the cytotoxicity call is “inactive”.

Consider `C[C@H]1CN([C@@H](C)CO)C(=O)c2cccc(NC(=O)Nc3ccc(C(F)(F)F)cc3)c2O[C@@H]1CN(C)C(=O)Nc1cccc2ccccc12`, for which the cytotoxicity call was “active”.

Take `COc1ccc(S(=O)(=O)Nc2ccc3c(c2)C(=O)N([C@@H](C)CO)C[C@@H](C)[C@@H](CN(C)Cc2ccc(Cl)c(Cl)c2)OCCCC[C@@H](C)O3)cc1`: the cytotoxicity call was “active”.

Take `C[C@H](CO)N1C[C@H](C)[C@@H](CN(C)S(=O)(=O)c2ccc(Cl)cc2)OCCCC[C@H](C)Oc2ccc(NS(=O)(=O)c3ccccc3)cc2C1=O`: the cytotoxicity call was “inactive”.

With `C[C@@H]1CN([C@H](C)CO)C(=O)Cc2cc(NC(=O)Nc3cccc4ccccc34)ccc2O[C@H]1CN(C)Cc1ccc(-c2ccccc2)cc1`, the cytotoxicity call was “inactive”.

In the case of `C[C@@H]1CCCCO[C@H](CN(C)Cc2ccc(Cl)c(Cl)c2)[C@@H](C)CN([C@H](C)CO)C(=O)c2cc(NC(=O)Nc3ccc(F)cc3)ccc2O1`, the cytotoxicity call is “inactive”.

As for `COc1ccc2c3c(n(c2c1)C)[C@@H](CO)N(Cc1cc(cc(c1)OC)OC)C[C@]13CCN(CC1)C(=O)CN1CCOCC1`, the cytotoxicity call is “inactive”.

In the case of `COc1ccccc1CN1C[C@@H](C)[C@H](OC)CN(C)C(=O)c2cc(NC(=O)Nc3ccccc3OC)ccc2OC[C@H]1C`, the cytotoxicity call is “inactive”.

On to `C[C@@H]1CN([C@H](C)CO)C(=O)c2cc(NS(=O)(=O)c3ccc(F)cc3)ccc2O[C@@H]1CN(C)S(=O)(=O)c1cn(C)cn1`, for which the cytotoxicity call was “inactive”.

Source of the values: the antibiotic and cytotoxicity screens of Wong et al. (2023).
